Laboratory results published in article PMC5540273 (PLoS ONE, 2017).

How the values were obtained:
Settings in all cases: concentration: 1 μM, replicates: in singlicate; n = 1
MLK1 = tested on: T1, MLK1
T1 construct: gene MAP3K9

MLK2 = tested on: MLK2
MLK3 = tested on: MLK3
MRCKA = tested on: MRCKA
MRCKB = tested on: T2, MRCKB
T2 construct: gene CDC42BPB

MST1R = tested on: MST1R
MST1 = tested on: T3, MST1
T3 construct: gene STK4

MST2 = tested on: T4, MST2
T4 construct: gene STK3

MST3 = tested on: T5, MST3
T5 construct: gene STK24

MST4 = tested on: MST4
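Further: KINOMEscan kinase panel screen.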

SMILES	%Inh (MLK1)	%Inh (MLK2)	%Inh (MLK3)	%Inh (MRCKA)	%Inh (MRCKB)	%Inh (MST1R)	%Inh (MST1)	%Inh (MST2)	%Inh (MST3)	%Inh (MST4)
Cc1cc(-c2ccnc(Nc3cccc(C#N)c3)n2)cc(C)c1O [GSK1440913]	66%	0%	36%	5%	0%	0%	0%	9%	6%	9%
O=C(Nc1n[nH]c2cc(-c3cccs3)ccc12)C1CC1 [SB-731284]	0%	27%	0%	0%	0%	0%	10%	0%	7%	39%
COc1cc(Nc2ccnc3cc(-c4ccncc4)ccc23)cc(OC)c1OC.Cl [GW494610]	2%	27%	21%	0%	4%	41%	9%	0%	0%	0%
CC(=O)Nc1cn2nc(Oc3cccc(NC(=O)c4cccc(C(F)(F)F)c4)c3)ccc2n1	2%	23%	6%	7%	0%	0%	27%	0%	1%	0%
O=C(O)C(F)(F)F.O=c1[nH]ccc2nc(N[C@@H]3CCNC3)nc(Nc3ccc4c(c3)S(=O)(=O)CC4)c12 [GSK2181306]	79%	9%	61%	26%	54%	1%	95.9%	80%	96.6%	95.5%
CCNC(=O)/C=C/c1n[nH]c2cc(Sc3ccccc3C(=O)NC)ccc12	7%	7%	0%	0%	48%	8%	0%	0%	30%	0%
COc1ccc(C2=C(Nc3cccc(O)c3)C(=O)NC2=O)cc1 [SB-390766]	0%	0%	0%	0%	2%	100%	7%	100%	0%	0%
Cn1cc(-c2cnc(N)c3c(-c4ccc5c(c4)CCN5C(=O)Cc4ccccc4)csc23)cn1 [GSK2593074]	14%	25%	14%	10%	10%	12%	97.8%	100%	7%	33%
COc1cc(Nc2nccc(N3CCC(NS(=O)(=O)c4ccc(NC(C)=O)cc4)CC3)n2)cc(OC)c1OC [GSK1379825]	52%	0%	51%	92.3%	80%	13%	0%	19%	0%	0%
CCOc1nccc(-c2c(-c3ccc(F)cc3)ncn2C2CCNCC2)n1 [SB-249175]	3%	14%	15%	0%	26%	0%	0%	0%	13%	11%
Cc1cccc(Nc2nc(NCCN)ncc2C(N)=O)c1 [GSK1292139]	85%	0%	61%	2%	0%	14%	35%	38%	23%	23%
O=C(Nc1c(F)cccc1F)c1cc(C(=O)c2ccccc2F)c[nH]1 [GSK1326180]	3%	21%	0%	0%	0%	0%	2%	0%	0%	0%
COc1ccc(C)c(Nc2ccnc(Nc3ccc(-c4cnc[nH]4)cc3)n2)c1.Cl [GW784041]	30%	12%	0%	20%	5%	0%	23%	38%	17%	0%
CNc1nccc(-c2ccc3c(N)n[nH]c3c2)n1 [GSK2206003]	4%	0%	10%	0%	0%	10%	30%	0%	13%	0%
O=C(O)C(F)(F)F.O=c1[nH]ccc2nc(N[C@@H]3CCNC3)nc(Nc3cc(Cl)cc(Cl)c3)c12 [GSK2188764]	95.7%	0%	88%	24%	35%	11%	86%	80%	85%	91.1%
CN(c1ccc2c(c1)nc(NCc1ccccc1)n2C)c1ccnc(Nc2ccc(CS(C)(=O)=O)cc2)n1.Cl [GW811603]	12%	17%	2%	11%	0%	23%	24%	2%	0%	0%

SMILES	%Inh (MLK1)	%Inh (MLK2)	%Inh (MLK3)	%Inh (MRCKA)	%Inh (MRCKB)	%Inh (MST1R)	%Inh (MST1)	%Inh (MST2)	%Inh (MST3)	%Inh (MST4)
CCNc1nccc(-c2c(-c3ccc(F)cc3)ncn2C2CCN(C)CC2)n1	0%	7%	0%	0%	0%	0%	0%	38%	21%	0%
Cc1ccc(Nc2ccnc(Nc3ccc(C)c(F)c3)n2)cc1O.Cl [GW582868]	60%	0%	45%	0%	0%	18%	0%	9%	0%	0%
Cc1ccc(-c2ccc3occ(-c4ccc(S(C)=O)cc4)c3c2)nn1 (centres unmarked)	0%	10%	0%	0%	0%	0%	0%	0%	0%	0%
COC(=O)Nc1nc2ccc(Oc3ccc(CC(=O)Nc4cc(C(F)(F)F)ccc4F)cc3)cc2[nH]1 [GW680903]	0%	0%	0%	39%	0%	34%	0%	0%	4%	0%
O=C(Nc1n[nH]c2nc(-c3ccccc3O)ccc12)C1CC1 [SB-711880]	0%	0%	0%	4%	0%	10%	0%	16%	0%	20%
COC(=O)Nc1nc2cc(Oc3ccc(NC(=O)Nc4cccc(SC)c4)cc3)ccc2[nH]1.Cl [GW697999]	0%	0%	0%	14%	0%	29%	4%	0%	0%	0%
Nc1cccc(-c2ccc3c(N)n[nH]c3c2)c1 [GSK2193613]	10%	100%	19%	0%	0%	26%	6%	17%	21%	0%
CC(C)c1nc(-c2ccc(F)c(NS(=O)(=O)c3c(F)cccc3F)c2)c(-c2ccnc(Nc3ccc(N4CCOCC4)nc3)n2)s1 [GSK1804250]	52%	8%	52%	4%	0%	46%	17%	3%	23%	23%
Cl.Cl.NC(CNC(=O)c1cc(Br)c(-c2ccnc3[nH]ccc23)s1)c1ccccc1 (centres unmarked) [GSK1322949]	0%	0%	0%	29%	93.7%	5%	0%	26%	5%	3%
Cl.N#CCc1ccc(Nc2nccc(Nc3ccc(Oc4ccccc4)cc3)n2)cc1 [GW639905]	0%	0%	0%	6%	0%	2%	20%	0%	0%	0%
N#Cc1cnc2cc(-c3cnc(CNCCN4CCOCC4)s3)ccc2c1Nc1ccc(Oc2ccccc2)cc1 [GW664114]	78%	17%	83%	9%	0%	86%	20%	12%	34%	18%
O=C1NC(=O)C(c2ccccc2Cl)=C1Nc1cccc(Cl)c1 [SB-342409]	0%	28%	0%	11%	14%	0%	3%	8%	0%	0%
CN(c1ccc(NC(=O)Nc2cccc(Cl)c2)cc1)c1ccnc(N)n1.Cl [GW830707]	0%	7%	0%	0%	17%	22%	0%	11%	0%	16%
Cc1ccc(NC(=O)c2cccc(N3CCCCC3)c2)cc1-c1ccc(C(=O)NCC2CC2)cc1 [GSK1917008]	0%	17%	12%	17%	0%	37%	13%	34%	13%	1%
Cc1ccccc1CC(=O)N1CCc2cc(-c3cn(C)c4ncnc(N)c34)ccc21 [GSK2603346]	7%	0%	18%	0%	0%	46%	97%	0%	46%	54%
Cl.O=C(Nc1ccc(Oc2ccc3[nH]c(NC(=O)c4ccco4)nc3c2)cc1)Nc1cc(C(F)(F)F)ccc1F [GW683134]	28%	28%	49%	15%	0%	41%	17%	0%	8%	0%
